Data from the supplement of paper PMC11417369.
Whole data set: some 25,000 sequences, median “ln(normalized median fluorescence intensity)” near 7.1, cut for the highest 2% near 10. Only a selection was taken, and the highest values are over-represented in it overall.

Tested on: PfSIP2 AP2 domain 1 (GST-tagged)
Assay: gcPBM binding intensity (ln(normalized median fluorescence intensity)); higher = stronger DNA binding
Summary of the method: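 An Agilent 4 × 180k array of primer-extended double-stranded 36-bp intergenic genomic probes, with negative controls, was incubated for 1 h with GST-tagged P. falciparum DNA-binding domains expressed in E. coli. Alexa488 anti-GST antibody detected bound protein, scanned at 488 nm. Binding intensity is the highest Masliner-normalised natural-log median intensity across replicate spots of either probe orientation.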

Sequence	gcPBM binding intensity (ln)
TATATAATACGAATTTGTACATATTAAATAAATTAT [XGTACX_site93]	6.84
TATTAGTCGAATGATGTACACACATACAAAACATTT [CACACA_site9331]	6.96
CCATGTCACAATTTTTCACACACAAAATTTATATAC [CACACA_site8628]	7.39
TTTTTTTTTTTTTCAAGTACATATATATATATATAA [XGTACX_site2098]	7.58
TATATATATATGTGCACACATATATAATATGTATAA [CACACA_site715]	9.37
TCAGGAATATAAAGTGCACACATAATTTGGGGGCAA [CACACA_site7974]	11.2
AAATACTTAACATTGGTGCATATTTGTAAAATTATT [GTGCAC_site9515]	10.7
TATAACTTTTATAGGTGTACCCAATATTATATATAG [XGTACX_site7673]	6.97
AAAAATATAAACTGCACACACACAAAAAAAGAAAAA [CACACA_site648]	7.25
TACAAATATATATGCACACACATATACATACATATA [CACACA_site2182]	7.31
TTGTTCTTTTGAAAGGTGCAAAAGAAAAATAATTAA	11.2
TATTTTTAACAGTGCACACATAACTTAATTATATGT [CACACA_site2194]	10.6
AAAAATATAATATAATGTACACATAAACAAAAAAAA [XGTACX_site3658]	7.04
TAAATTTTTAAATACACACATACACCCATACAGACA [CACACA_site548]	7.51
TATATATATAAAAGTTGTACAGTGTTTTATATAGTT [XGTACX_site7085]	8.13
TATTAAAAATGTTAAGTGCAAAAATAAAAATTGTGG [GTGCAC_site9854]	7.71
TGCATTTTACTTGTTACACACATATAAAATTAACCA [CACACA_site7387]	7.11
TATACCTTAATATACACACATACATATATATATATA [CACACA_site1339]	9.12
CATATAAATATTTGTGCACACAATTATTAATAATTA [CACACA_site3884]	9.35
AATAATTCATCATATGCACACACAATACCAAAATGT [CACACA_site7945]	8.05

Sequence	gcPBM binding intensity (ln)
TACATATTGATATATACACACAAAAAAATAAATTCT [CACACA_site6198]	7
TAAATAGGAAAACCTATACACACTTTAAAAAAAATA [CACACA_site1621]	6.75
AGGTGCTTAATATATACACACATACAGATATATATA [CACACA_site5552]	7.6
AAGGATTACAAAAAAAGTACAAATGGATTTTTTCCC [XGTACX_site8905]	6.84
AATGGGATCATGGTATGTACTTACACAAATGAATTA [XGTACX_site5389]	6.82
ACCATATAAAGTTAGGTGCATTTGTATGTATCTTAC	9.18
ATTAAAAATATAGTCACACATACACCCATATATATT [CACACA_site5394]	6.92
AAGGCAAGCACTTAAACATGCATATAATAATATCAT [TGCATGCA_site698]	7.36
CGAACTGCACTTTTTAGTACTTAATAATTATTTTTT [XGTACX_site2446]	8.47
ATGCAAAATAAAGAAGCACACAAAAATGAAATATAT [CACACA_site9217]	7.2
TTTAATTTATATTTTGTGCACATCTTATTATATATA [GTGCAC_site9630]	9.58
CCCCTTAATTAAAGGAGTACTATTTGTGAATAATAT [XGTACX_site4715]	7.47
AATTTTGTATAGGTATCACACATGAAATATATTATT [CACACA_site5526]	6.98
GGTATATATTCTATCACACATATTTCCATGAAAATA [CACACA_site4728]	7.29
AATGAAAAATGTATCGTTAAAGGGTATCTTAAGGAT [XGTACX_negctrl_site222]	6.84
TTTTTTTTTTCTTAGGTGCAAAAAATAAGTATATAT [GTGCAC_site9394]	10.1
TCTTAAAATATATAGGTGCAAAAAAAAAAAAAAAAA	10.6
ATATTTTTATTAGTAGTGCAATTTAGTGTATATATA [GTGCAC_site9542]	8.39
GGCGTATGTGTATATACACACCCACGTATATAAATA [CACACA_site7489]	7.08
CGCGCACCCAGACACACACACACACCCATATATATA [CACACA_site2203]	10.8

Sequence	gcPBM binding intensity (ln)
ATATGACATAAAACATGTACATGTTCATAAATATAT [XGTACX_site1923]	7.07
TAATTATTTTAAAAAGTGCATTAAAAGATATTAAAT [GTGCAC_site9694]	8.22
TTGATTTCATTTTAAGTGCATAACTAATATTATATA [GTGCAC_site9713]	8.07
CTTCTTATTTTCTAATGTACGTACAAATCATTTATA [XGTACX_site2176]	8
TTTTTTTTGATTTGTTTGCACTTATTTCCACAATAA	8.23
TATGAGAAAAAAAGTACATGCACAAAATGTATATGT [TGCATGCA_site789]	7.3
ATCATATTTATGTTGGTGCATTATGCATGGATTTTA [GTGCAC_site9795]	9.92
TTTTTTTCTAATTATGCACACATATCAAAATATTCA [CACACA_site8886]	10.3
ACATAATAAAAATGACGTACAATTTTTTTTTTTCAT [XGTACX_site8340]	7.01
AAATATTACATTTGTTAAATAATATGTTATACATAA [XGTACX_negctrl_site484]	6.96
TTATATGCATAAAAAGGTACACATATATAAATAAAT [XGTACX_site6894]	7.12
CTATAATAATAAAGTGAACACACACCGATAATATAT [CACACA_site9377]	7.02
ATTATATACATATATGCACACAAAAAAATATATATT [CACACA_site8508]	7.28
TGAACTCACGAGCACACACACACATATATATATATA [CACACA_site8248]	9.18
AAATACTGATTTGGTTGTACATGTGCACTATATAAC [XGTACX_site3795]	11.4
TCTTTGTATATATGTTCATTTGTAATATATATTCAT [TGCATGCA_negctrl_site467]	7.18
TATATATATATATGTGCACACATAAAGATATTATTT [CACACA_site3734]	9.38
TTGACAGGAACGTTGGTGCACGTACTGTTTTTCTTT [GTGCAC_site9389]	10.7
